From PubChem BioAssay (NCI) come the findings set out here.

Test systems include NCI-H23 lung; NCI-H226 lung; NCI-H322M lung; HOP-62 NSCLC; NCI-H460 lung; HOP-92 NSCLC; NCI-H522 lung; A549/ATCC NSCLC; 786-0 renal; COLO 205 colon; K-562 leukemia; MALME-3M melanoma; MDA-MB-231 breast; RXF 393 renal; SF-268 CNS; SF-295 CNS; SF-539 CNS; UACC-257 melanoma; M14 melanoma.
What all share (experiment): NCI-60 one-dose screen, 48 h (100 = growth as untreated, 0 = no growth, -100 = all killed)
Holding throughout (details): 10 µM unless noted

This is part of a sample that, as a whole, favours compounds with a hit. Of some 83,000 tested, about 20% had one in any assay.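 Assay: single dose, 48 h. Readout: percent growth (0 = no net growth; negative = cell death). Active: <10.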 Unmarked numbers belong to inactive results. Activity calls are given as the source filed them.

Turning to `CCOC(=O)NNc1cccc(Cl)c1`, the growth in the test with NCI-H23 lung is 93.8%; in the test with NCI-H226 lung it was 84.7%; in the test on NCI-H322M lung, 104%; in the test on HOP-62 NSCLC, 103%; in the test on NCI-H460 lung it was 103%; in the test on HOP-92 NSCLC it was 87.5%. Besides, the growth in the test with NCI-H522 lung is 96.6%; with A549/ATCC NSCLC, 107%; in the test with 786-0 renal it was 112%; in the test with COLO 205 colon, 123%; in the test on K-562 leukemia it was 102%; in the test with MALME-3M melanoma, 93.6%. Besides, the growth is 76.3% in the test on MDA-MB-231 breast; 100% in the test with RXF 393 renal; 110% with SF-268 CNS; 109% in the test on SF-295 CNS; 99.8% with SF-539 CNS; 103% in the test on UACC-257 melanoma. In the test with M14 melanoma, the growth was 104%.
On to `CCCCCCCCCCCCCCCC1=NCC[N+]1(CCO)CCO`, for which the growth with NCI-H23 lung was 53.7%; in the test on NCI-H226 lung, 73.4%; in the test on NCI-H322M lung it was 84.7%; with HOP-62 NSCLC, 57.7%; with NCI-H460 lung, 3.37% (active); in the test with HOP-92 NSCLC, 5.24% (active). For the same compound, the growth was 40.8% in the test on NCI-H522 lung; 50% in the test on A549/ATCC NSCLC; 55.5% with 786-0 renal; 82.8% with COLO 205 colon; 1.44% (active) in the test on K-562 leukemia; 108% in the test on MALME-3M melanoma. The growth in the test with MDA-MB-231 breast was 36.7%; with RXF 393 renal it was 34.9%; in the test with SF-295 CNS, 76.7%; in the test on SF-539 CNS, 73.3%; in the test with UACC-257 melanoma, 102%; with M14 melanoma, 7.86% (active).
Take `COc1cc(-c2nc(-c3nc4cc(C(=O)c5ccccc5)ccc4[nH]3)cc3c2[nH]c2ccccc23)cc(OC)c1OC`: the growth in the test with NCI-H23 lung is 104%; in the test on NCI-H226 lung, 91.1%; with NCI-H322M lung, 99.4%; in the test with HOP-62 NSCLC it was 97.7%; with NCI-H460 lung it was 95.6%; in the test on HOP-92 NSCLC, 82.5%. In addition, the growth was 90.6% with NCI-H522 lung; 75.9% with A549/ATCC NSCLC; 97.3% in the test with 786-0 renal; 97.7% with COLO 205 colon; 80.3% in the test with K-562 leukemia; 102% with MALME-3M melanoma. Also, the growth in the test with MDA-MB-231 breast was 86.4%; in the test on RXF 393 renal, 93.8%; in the test on SF-268 CNS, 99.5%; in the test with SF-295 CNS, 77.1%; with SF-539 CNS it was 80.6%; in the test with UACC-257 melanoma it was 109%. Besides, the growth in the test with M14 melanoma is 85.8%.
Regarding `O=C(/C=C/c1cc([N+](=O)[O-])ccc1Cl)c1ccccc1`, the growth in the test on NCI-H23 lung is 87.6%; in the test on NCI-H226 lung, 86.5%; in the test with NCI-H322M lung, 88.1%; with HOP-62 NSCLC, 103%; in the test on NCI-H460 lung, 97.6%; in the test on HOP-92 NSCLC it was 73.7%. The growth is 82.9% with NCI-H522 lung; 91.5% with A549/ATCC NSCLC; 78.4% in the test on 786-0 renal; 109% in the test with COLO 205 colon; 24.4% in the test with K-562 leukemia; 102% in the test with MALME-3M melanoma. Further, the growth was 85.9% in the test with MDA-MB-231 breast; 97.8% in the test with RXF 393 renal; 94.8% in the test with SF-268 CNS; 95.9% with SF-295 CNS; 107% with SF-539 CNS; 104% in the test with UACC-257 melanoma. In addition, the growth with M14 melanoma is 94.1%.
`CCN(CC)c1ccc(C(=N)c2ccc(N(C)C)cc2)cc1`: the growth is -23.3% (active) in the test on NCI-H23 lung; 16.4% in the test with NCI-H226 lung; 60.6% with NCI-H322M lung; 7.49% (active) in the test with HOP-62 NSCLC; 0.221% (active) in the test on NCI-H460 lung; -21% (active) in the test with HOP-92 NSCLC. Besides, the growth is -13.5% (active) in the test with NCI-H522 lung; 28.6% in the test on A549/ATCC NSCLC; 7.03% (active) with 786-0 renal; -54.5% (active) in the test on COLO 205 colon; 4.01% (active) in the test with K-562 leukemia; 31.9% in the test with MALME-3M melanoma. The growth is 17.8% in the test with MDA-MB-231 breast; 12.8% with RXF 393 renal; -13.1% (active) in the test on SF-295 CNS; -37.4% (active) with SF-539 CNS; -3.29% (active) with UACC-257 melanoma; -44.4% (active) in the test with M14 melanoma.
`COCCn1c(Nc2ccc(C(=O)NO)cc2)nc2ccccc21`: the growth with NCI-H23 lung was 72.8%; in the test on NCI-H226 lung, 89.6%; in the test with NCI-H322M lung, 76.5%; in the test on HOP-62 NSCLC, 74.8%; in the test with NCI-H460 lung it was 56.7%; with HOP-92 NSCLC it was 27.7%. In addition, the growth is 30.9% in the test with NCI-H522 lung; 69.2% in the test on A549/ATCC NSCLC; 84.4% in the test on 786-0 renal; 50.7% in the test on COLO 205 colon; 34.6% with K-562 leukemia; 30.6% with MALME-3M melanoma. Also, the growth was 81.5% in the test on MDA-MB-231 breast; 39.1% with RXF 393 renal; 82.3% in the test on SF-268 CNS; 61.9% in the test with SF-295 CNS; 62% with SF-539 CNS; 27.8% in the test on UACC-257 melanoma. Also, in the test on M14 melanoma, the growth is 51.6%.
Consider `O=C(CCCCCCc1nc2ccc(Br)cc2[nH]1)NO`, for which the growth was -25.6% (active) with NCI-H23 lung; 19.3% with NCI-H226 lung; 4.52% (active) in the test on NCI-H322M lung; 12.5% in the test with HOP-62 NSCLC; -25.6% (active) with NCI-H460 lung; -21.7% (active) in the test with HOP-92 NSCLC. The growth in the test with NCI-H522 lung was -16% (active); in the test with A549/ATCC NSCLC it was 7.55% (active); with 786-0 renal it was -4.46% (active); in the test with COLO 205 colon, -98.5% (active); in the test with K-562 leukemia, 6.07% (active); with MALME-3M melanoma, -6.27% (active). Moreover, the growth is 2.73% (active) in the test with MDA-MB-231 breast; -78.3% (active) in the test on RXF 393 renal; 11.1% in the test with SF-268 CNS; -17.2% (active) in the test on SF-295 CNS; 17.8% with SF-539 CNS; -11% (active) in the test on UACC-257 melanoma. The growth with M14 melanoma is -16.1% (active).
Regarding `O=C1C=CC(=O)N1c1cccc(N2C(=O)C=CC2=O)c1`, the growth was 98.7% with NCI-H23 lung; 111% in the test with NCI-H226 lung; 116% in the test on NCI-H322M lung; 114% with HOP-62 NSCLC; 119% in the test with NCI-H460 lung; 94.9% in the test with HOP-92 NSCLC. Also, the growth is -73.1% (active) in the test on NCI-H522 lung; 101% with A549/ATCC NSCLC; 108% in the test on 786-0 renal; -48.1% (active) with COLO 205 colon; 104% in the test with K-562 leukemia; -36.4% (active) in the test with MALME-3M melanoma. In addition, the growth in the test on MDA-MB-231 breast was 107%; with RXF 393 renal it was -2.87% (active); in the test with SF-268 CNS it was 108%; with SF-295 CNS, 102%; with SF-539 CNS, 104%; in the test on UACC-257 melanoma it was 96.8%. In addition, the growth with M14 melanoma is 98.8%.
